{"source": "PubChem BioAssay AID588499", "about": "(NMMLSC, 2011)", "note": "Hit rate of the full screen: of about 360,000 compounds, about 610 (0.17%) were called active. About 2% were inconclusive and are not listed. Shown is part of a subset that was picked to be rich in actives. Values without a mark were called inactive. No stated cut-off is given here; in the data, active means inhibition above about 30%; inconclusive means no clear call, values can overlap the other calls; inactive means below that.", "data": [{"system": "Botulinum neurotoxin type A light chain protease (Clostridium botulinum A str. ATCC 3502)", "assay": "BoNT/A light chain protease inhibitors, primary screen, biochemical, flow cytometry, MLPCN library (AID 588499); further: plate controls were buffer without enzyme for full effect and enzyme alone for no effect", "conditions": "multiplex microsphere protease substrate cleavage, at 10 µM, active compounds read high", "values": [{"molecule": "COC1=NC2=NCCN2C(OC)=N1", "inhibition": "-0.5%"}, {"molecule": "Cc1cc2cc(CNC(=O)c3ccc(S(=O)(=O)N4CCOCC4)cc3)ccc2[nH]1", "inhibition": "71.1% (active)"}, {"molecule": "CCOc1ccc(-n2c(SCC(=O)OC)nc3sc4c(c3c2=O)CCN(C)C4)cc1", "inhibition": "26.5%"}, {"molecule": "COC(=O)c1c(NC(=O)COC(=O)[C@@H](NS(=O)(=O)c2ccccc2)C(C)C)sc2c1CCC2", "inhibition": "-0.3%"}, {"molecule": "CC(C(=O)Nc1ccc(O)c(C(=O)O)c1)N1C(=O)/C(=C/c2cccs2)SC1=S", "note": "(configuration not stated)", "inhibition": "2%"}, {"molecule": "NC(=O)c1ccc(N2CCCC2)nc1", "inhibition": "0.8%"}, {"molecule": "Cc1ccc(CCn2c3c(c4ccccc42)CN(C)CC3)cn1", "inhibition": "1.5%"}, {"molecule": "Cc1cccc2cc3c(N)c(C(=O)N4CCCc5ccccc54)sc3nc12", "inhibition": "54.5% (active)"}, {"molecule": "COc1ccc(OC)c(NC(=O)C2CCCN2S(=O)(=O)c2cccc3nsnc23)c1", "note": "(configuration not stated)", "inhibition": "0.9%"}, {"molecule": "CCn1c(O)c(N=NC2=NC(=O)CS2)c2cc(C)ccc21", "inhibition": "-0.3%"}, {"molecule": "CC(C)(C)c1ccc(S(=O)(=O)NC(=O)C2(C)CCN2C(=O)CC2CC2)cc1", "note": "(configuration not stated)", "inhibition": "-0.9%"}, {"molecule": "CCCCCCN1CCN(C2CN(Cc3cn(CCCCCC)nn3)S(=O)(=O)C2)CC1", "note": "(configuration not stated)", "inhibition": "-0.3%"}, {"molecule": "Cc1ccc(-c2nc(-c3cccnc3)sc2CC(=O)Nc2ccc(C)c(Cl)c2)cc1", "inhibition": "51.4% (active)"}, {"molecule": "CC(C)C1N=C2c3ccccc3N=C(SCC(=O)c3ccc(O)c(O)c3)N2C1=O", "note": "(configuration not stated)", "inhibition": "0.1%"}, {"molecule": "COc1ccc(C2CC(c3cccs3)=NN2C(=O)CSc2nnc(N)s2)cc1OC", "note": "(configuration not stated)", "inhibition": "0.2%"}, {"molecule": "O=C(COC(=O)CC1CC2CCC1C2)NC(=O)NC1CCCC1", "note": "(configuration not stated)", "inhibition": "0.7%"}, {"molecule": "CC(=O)Nc1ccc(-c2ccnc3c2CC(C(=O)NC(C)C)O3)cc1", "note": "(configuration not stated)", "inhibition": "0.1%"}, {"molecule": "NS(=O)(=O)c1ccc(-c2ccc(/C=C3\\SC(=O)NC3=O)o2)cc1", "inhibition": "0.3%"}, {"molecule": "CN(C(=O)CCn1c(=S)oc2ccccc21)C1CCCCC1", "inhibition": "0.7%"}, {"molecule": "CC(C(=O)NC1CCS(=O)(=O)C1)N1C(=O)/C(=C/c2ccc(Cl)cc2)SC1=S", "note": "(configuration not stated)", "inhibition": "2.3%"}, {"molecule": "Cc1onc(-c2ccccc2Cl)c1C(=O)NCCn1ccc2ccccc21", "inhibition": "81.2% (active)"}, {"molecule": "CCN(CC)C(=O)CSC1c2ccccc2C(=O)N1c1ccccc1", "note": "(configuration not stated)", "inhibition": "-1.6%"}, {"molecule": "O=C(O)c1ccc2c(=O)n3c(nc2c1)/C(=C/c1ccc(OC(F)F)cc1OC(F)F)CC3", "inhibition": "-1.9%"}, {"molecule": "Cc1[nH]c2ccccc2c1/C=N/NC(=O)CNC(=O)c1ccc2c(c1)OCO2", "inhibition": "0.6%"}, {"molecule": "C[C@H](CO)N1C[C@H](C)[C@@H](CN(C)C(=O)C2CCCCC2)OCc2cnnn2CCCC1=O", "inhibition": "-0.2%"}, {"molecule": "COC(=O)c1ccc(CN2CCCC(C(=O)Nc3cccc(-n4cnnn4)c3)C2)cc1", "note": "(configuration not stated)", "inhibition": "-3.3%"}, {"molecule": "COc1ccc(C(c2nnnn2Cc2cccs2)N2CCN(c3ccccc3)CC2)cc1OC", "note": "(configuration not stated)", "inhibition": "-0.3%"}]}]}
